# Results from PubChem BioAssay AID488969 (Vanderbilt High Throughput Screening Facility, 2010).
# Over roughly 110,000 compounds, “z-score” has its median near -0.1; the highest 2% begin near 2. This is one part of a sample in which the highest values are shown more often than they occur. Calls of active or inactive are those of the source.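 How the source made its calls: active means z-score in the third read window above 3 or below -3; inactive means the rest.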
# Molecular target: Metabotropic glutamate receptor 8 (Rattus norvegicus) (UniProt P70579)
# Sequence (P70579 whole entry, looked up): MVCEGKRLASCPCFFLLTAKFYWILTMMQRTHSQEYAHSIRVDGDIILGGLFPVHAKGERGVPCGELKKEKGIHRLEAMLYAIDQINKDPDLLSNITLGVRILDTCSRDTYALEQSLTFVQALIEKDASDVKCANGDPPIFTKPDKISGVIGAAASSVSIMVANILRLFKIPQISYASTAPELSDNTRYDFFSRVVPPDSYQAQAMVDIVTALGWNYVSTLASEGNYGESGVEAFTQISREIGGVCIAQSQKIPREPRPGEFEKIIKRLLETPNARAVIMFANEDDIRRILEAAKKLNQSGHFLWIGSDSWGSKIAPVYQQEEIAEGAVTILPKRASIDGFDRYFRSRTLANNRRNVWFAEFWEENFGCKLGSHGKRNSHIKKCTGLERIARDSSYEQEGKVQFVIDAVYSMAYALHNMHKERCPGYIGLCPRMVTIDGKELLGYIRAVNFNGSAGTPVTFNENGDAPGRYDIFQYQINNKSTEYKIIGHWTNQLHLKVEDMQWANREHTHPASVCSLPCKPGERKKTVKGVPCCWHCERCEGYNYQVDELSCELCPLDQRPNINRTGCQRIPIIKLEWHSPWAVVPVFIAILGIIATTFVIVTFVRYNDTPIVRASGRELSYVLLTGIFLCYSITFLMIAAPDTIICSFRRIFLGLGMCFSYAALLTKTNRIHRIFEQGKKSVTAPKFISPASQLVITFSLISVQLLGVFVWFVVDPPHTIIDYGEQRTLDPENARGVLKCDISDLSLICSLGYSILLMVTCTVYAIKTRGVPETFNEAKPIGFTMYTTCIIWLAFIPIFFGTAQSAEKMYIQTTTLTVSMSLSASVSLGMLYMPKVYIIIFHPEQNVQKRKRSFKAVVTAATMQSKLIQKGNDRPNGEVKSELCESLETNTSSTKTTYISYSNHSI
# Experiment: mGluR8 Gi/Go-coupled signaling modulation – cell-based, rat, thallium flux, HTS, primary screen (AID 488969)
# Conditions: HEK293 rat mGluR8, GIRK (G protein-gated inwardly rectifying potassium channel) thallium flux, FluoZin2; at 10 µM; stronger effect = higher value; submaximal glutamate (EC20) added with thallium
row,SMILES,z-score
1,CCOC(=O)c1c(C)c(C(=O)Nc2cc(OC)ccc2OC)c(C)n1CC,-0.853
2,CCCCn1c(=N)n(CC(O)COc2cccc(C)c2)c2ccccc21 (stereo unspecified),4.52 (active)
3,CCOC(=O)c1c(-c2ccccc2)csc1NC(=O)c1nn(CC)cc1Br,-0.101
4,CCOC(=O)C1=C(C)C(c2ccccc2)NC(=S)N1 (stereo unspecified),0.0117
5,O=C(NNC(=S)Nc1ccccc1)C1CC1,-0.336
6,Cc1ccc(C(=O)NC(=S)N2CCN(c3ccc([N+](=O)[O-])cc3)CC2)cc1,0.426
7,CCOC(=O)CC1C(=O)NCCN1Cc1cccc(OC)c1 (stereo unspecified),-0.139
8,Cc1cc(C)n(-c2ccc(Cl)c(C(=O)Nc3cc(C(F)(F)F)ccc3Cl)n2)n1,0.25
9,COC(=O)c1cc(OC)c(OC)cc1NC(=O)c1cc(-c2ccccc2)nc2ccccc12,-0.917
10,C/C(CC(=O)NC(C)C)=N\NC(=O)COc1cc(C)c(Br)cc1Br,6.24 (active)
11,COc1ccc(Nc2nc(N)nc(CSc3nnc(N)s3)n2)cc1,-0.571
12,Cc1nc(C)c(C(=O)Nc2ccccc2-c2ccccc2)o1,-0.0653
13,CCCOC(=O)c1ccc(NC(=O)Oc2ccccc2)cc1,0.454
14,CCOc1ccc(N2C(=O)CC(Sc3nc(C)cc(C)c3C#N)C2=O)cc1 (stereo unspecified),0.15
15,Cc1ccc(C)n1NC(=O)c1ccc(Cl)cc1Cl,0.557
16,Clc1ccc(/C=N/Nc2nnc(Cl)c3ccccc23)cc1,0.242
17,Cc1cccc(NC(=S)N/C(=N/S(=O)(=O)c2ccccc2)c2ccccc2)c1,1.97
18,Cc1ccc2c(c1)NC(=O)C(CC(=O)NCCCN1CCCC1)O2 (stereo unspecified),0.515
19,O=C(CSc1nc2ccccc2n1CC(=O)N1CCOCC1)N1CCCC1,0.588
20,CCC(C(=O)OCC(=O)Nc1ccc(Cl)c(S(=O)(=O)N(C)C)c1)c1ccccc1 (stereo unspecified),-2.23
21,CCn1cc(S(=O)(=O)CC(=O)Nc2cc(C)ccc2C)c2ccccc21,2.61
22,C/C(=N\NC(=S)Nc1ccc(F)cc1)c1ccc2c(c1)OCCO2,6.87 (active)
23,Cc1ccc(NC(=O)COC(=O)CCC(=O)c2ccc(Cl)cc2)cc1S(=O)(=O)N(C)C,3.92 (active)

row,SMILES,z-score
1,O=C(Cn1cnc2c(nnn2Cc2ccc(F)cc2)c1=O)N1CCCCC1,0.251
2,C=C(C)C1CC=C(C)/C(=N/NC(=O)COc2cccc3ccccc23)C1 (stereo unspecified),0.0808
3,O=C(NNC(=O)C1CC1c1ccccc1)Nc1cccc(Cl)c1 (stereo unspecified),-0.494
4,Cc1ccc(O)c(NC(=S)NC(=O)c2ccc(-c3ccc(Cl)cc3)o2)c1,0.233
5,C=CCn1c(SCC(=O)Nc2sccc2C(N)=O)nc2ccccc2c1=O,-0.59
6,CC(=O)Nc1ccc([N+](=O)[O-])cn1,-0.229
7,CC(CNC(=O)c1cc(Cl)ccc1[N+](=O)[O-])NC(=O)c1cc(Cl)ccc1[N+](=O)[O-] (stereo unspecified),-0.0709
8,CN1CC(=O)N(CC(=O)NCc2ccc3c(c2)OCO3)C1=O,-0.14
9,COc1ccc(Cn2c(-c3ccco3)nc3oc4ccccc4c(=O)c3c2=O)cc1,0.403
10,COc1cc2c(cc1NC(=O)CSc1ccccc1)oc1ccccc12,-0.258
11,COc1ccc2nc(NC(=O)c3cccc(-c4cc5ccccc5oc4=O)c3)sc2c1,0.372
12,COc1ccc(C(=O)NN2C(=O)C3CCC(C)(C2=O)C3(C)C)cc1 (stereo unspecified),-0.0665
13,COC(=O)c1cc2ccccn2c2c(C(=O)OC)c(C(=O)OC)cc1-2,0.219
14,c1ccc2sc(C3CCN(Cc4nnnn4Cc4ccc5c(c4)OCO5)CC3)nc2c1,0.227
15,CCN(CC)CCCn1c(=S)[nH]c2ccc(Cl)cc2c1=O,0.0726
16,COc1ccc(OCC(=O)Nc2ccccc2OC(F)F)cc1,2.69
17,Cn1c(SCc2cccc3ccccc23)nnc1-c1ccco1,2.15
18,O=C(CNC(=O)c1cccs1)NC1=NCCS1,0.647
19,O=c1c2ccccc2ncn1CCCOc1ccccc1[N+](=O)[O-],-0.198
20,O=C(Nc1ccccc1Br)C(=O)N1CCCC1,-0.0281
21,CC(C)N1CC(C(=O)Nc2ccc(Br)c(Cl)c2)CC1=O (stereo unspecified),0.0942
22,CCN(CC)CC(=O)Nc1ccc2c(c1)N(C(=O)CN(CC)CC)c1ccccc1CC2,-0.342
23,CC1CCc2c(sc(NC(=O)C(=O)NCc3ccco3)c2C#N)C1 (stereo unspecified),11.4 (active)

row,SMILES,z-score
1,CCOc1cc(N2CCOCC2)c(OCC)cc1NC(=O)COC(=O)CCc1c[nH]c2ccccc12,8.03 (active)
2,CN=c1scc(C)n1/N=C/c1ccc(O)cc1O,0.0453
3,O=C(COC(=O)c1cn(-c2ccccc2)nc1-c1ccccc1)c1ccc([N+](=O)[O-])cc1,-0.413
4,CCN(CC)C(=O)c1sc(NC(=O)c2ccc(C)c([N+](=O)[O-])c2)c(C#N)c1C,0.0677
5,CCOC(=O)c1c(C)n(C)c2ccc(O)c(CN3CCCCC3)c12,0.782
6,CCNC(=S)NNC(=O)c1cccn(Cc2ccc(Cl)cc2Cl)c1=O,-0.0504
7,O=C(CSc1nc(-c2cccs2)cc(C(F)(F)F)n1)NCc1ccccc1,-0.654
8,COC(=O)N1CCN(c2ccc(OC)cc2)CC1,-0.134
9,CN(C)c1ccnc(-n2cccc2/C=N/OCc2cccc(F)c2)c1C#N,-0.0405
10,CCOC(=O)/C(=N\Nc1ccc(OC)cc1)c1csc(Nc2ccccc2)n1,0.551
11,CCOc1ccc2nc(N3C(=O)/C(=C/c4ccc(Cl)cc4)NC3=S)sc2c1,1.05
12,Fc1ccccc1NC(=S)NNc1ncc(C(F)(F)F)cc1Cl,1.37
13,COc1ccccc1C(=O)N/C(=C\c1ccc2c(c1)OCO2)C(=O)NCCc1nc2ccccc2[nH]1,-1.09
14,Cc1[nH]c2ccccc2c1CN1CCc2ccccc2C1,3.72 (active)
15,S=C(Nc1ccc(Cl)cc1)c1sc(N2CCCCC2)nc1N1CCOCC1,-0.435
16,CCOC(=O)c1c(C)[nH]c(C(=O)COC(=O)/C=C/c2ccc3c(c2)OCO3)c1C,0.00271
17,Cc1c(-c2ccccc2)nc2ccccc2c1C(=O)OCC(=O)Nc1ncc(C(F)(F)F)cc1Cl,0.00577
18,CCn1c(-c2cc(-c3ccccc3OC)nc3ccccc23)n[nH]c1=S,0.152
19,COc1ccccc1C(=O)Nc1nnc(-c2ccc3c(c2)CCCC3)o1,-0.536
20,COc1cc(/C=N/OCC(=O)NC2CCCCC2)ccc1OCc1ccccc1,-0.752
21,O=C(Nc1nc(-c2ccccn2)cs1)C1CC1,0.0299
22,CCN(CC)C(=O)CSc1nnc(-c2ccccc2)c(-c2ccccc2)n1,-0.489
23,O=C(NC(=S)N1CCN(c2ccc(Cl)cc2[N+](=O)[O-])CC1)c1ccco1,2.99

row,SMILES,z-score
1,CCOC(=O)C1=C(CC)Nc2ccccc2N=C1NC(=O)Nc1ccccc1OC,0.249
2,CCOCCn1c(=NC(=O)c2cc(Cl)sc2Cl)sc2cc(S(N)(=O)=O)ccc21,-0.0217
3,CN(C(=S)NC(=O)c1ccccc1Br)C1CCCCC1,3.51 (active)
4,Cc1ccc(C(=O)OCC(=O)Nc2sc3c(c2C#N)CCCC3)cc1NC(=O)c1ccco1,2.03
5,CCc1cccc(NC(=O)CN(c2ccc(OC)cc2)S(=O)(=O)c2c(C)n[nH]c2C)c1,0.317
6,COC(=O)C1=CNC=C(C(=O)OC)C1c1ccccc1Cl,-1.54
7,N#C/C(=C\c1c(N(Cc2ccccc2)Cc2ccccc2)nc2ccccn2c1=O)C(N)=O,-1.96
8,S=c1[nH]nc(COc2ccc(Cl)cc2)n1C1CCCCC1,1.31
9,C=C(C)C1CC=C(C)/C(=N/NC(=S)Nc2ccccc2)C1 (stereo unspecified),2.35
10,CCCn1nnnc1NCc1ccc(N2CCCC2)cc1,-0.208
11,COc1cc(C)c(N)cc1C(C)C,2.12
12,CCOC(=O)c1c(-c2ccc(C)o2)csc1NC(=O)CSc1nnc(C)s1,-1.11
13,COc1ccc(CNC(=O)CCc2c(C)nc3ncnn3c2C)cc1,0.418
14,O=C(Nc1ccc(CN2CCOCC2)cc1)c1cc2ccccc2o1,0.834
15,COc1cc2cnncc2cc1OC,3.21 (active)
16,Cn1c(O)c(N=NC(=O)CNC(=O)c2ccco2)c2ccccc21,-0.2
17,S=C(NCc1ccc(Cl)cc1Cl)Nc1ccccc1,3.34 (active)
18,Cc1sc2ncnc(SC(C)C(=O)N3c4ccccc4Sc4ccccc43)c2c1C (stereo unspecified),2.19
19,COc1cccc(NC(=O)COC(=O)c2c3c(nc4ccccc24)CCC(C)C3)c1 (stereo unspecified),-0.604
20,COC(=O)C1=C(C)N(CCc2ccccc2)C(=O)C1,-0.0388
21,CCOC(=O)c1cc(-c2ccc(C#N)cc2)nc2c1c(C)nn2CCC#N,-0.234
22,CCC1(C)Cc2nc3[nH]c(=S)n(-c4ccccc4)c(=O)c3cc2CO1 (stereo unspecified),-0.0711
23,Cc1ccc(-c2c(C)n([O-])c3c([n+]2=O)CCC3)cc1,-0.263

row,SMILES,z-score
1,O=C(COC(=O)c1cccc(N2C(=O)c3ccccc3C2=O)c1)Nc1ccccc1,5.13 (active)
2,COc1cc(CNC2CCCC2)cc(Cl)c1OCc1ccc(F)cc1,-0.271
3,O=C(NC1CCCCC1)C(c1ccc2ncccc2c1)N(Cc1ccc2c(c1)OCO2)C(=O)c1cccs1 (stereo unspecified),0.00177
4,CCCN(CCC)S(=O)(=O)c1ccc(C(=O)Nc2nnc(-c3cccc(OC)c3)o2)cc1,3.65 (active)
5,CCCc1cc(=O)[nH]c(SCC(=O)N(Cc2ccccc2)C(C)C)n1,-0.715
6,O=C(O)CCCN1C(=O)C2C3CCC(O3)C2C1=O (stereo unspecified),-0.35
7,COc1cccc(C(CC(=O)Nc2cccc3ccccc23)NC(=O)c2ccccc2)c1 (stereo unspecified),2.17
8,O=C(CSCC(=O)N1CCN(c2ccccc2)CC1)Nc1nc(-c2ccc(Cl)s2)cs1,0.16
9,COc1ccc(C(C)N2CC34C=CC(O3)C(C(=O)OCC(C)C)C4C2=O)cc1 (stereo unspecified),5.16 (active)
10,O=C(O)c1cccc(-c2ccc(/C=N/NC(=O)c3cccnc3)o2)c1,-0.216
11,CC(C)CNC(=S)NNC(=O)c1ccco1,-0.0344
12,COc1cc2c(=O)n(Cc3ccccc3)c(=O)n(CC(=O)NCCc3ccccc3)c2cc1OC,-0.669
13,CCCCOc1ccc(Br)cc1/C(C)=N/NC1=NCCN1,1.54
14,CCOC(=O)c1c(-c2ccc(C)o2)csc1NC(=S)NC(=O)N(C)C,13.6 (active)
15,O=C(CCC1CCCC1)NC1CCCCC1,-0.0138
16,CC(C)n1c(O)c(N=NC(=O)c2ccccc2NS(=O)(=O)c2cccs2)c2ccccc21,-0.411
17,CCOC(=O)N1CCN(Cc2nc(N)nc(Nc3ccccc3C)n2)CC1,-0.106
18,COc1ccc(N(CC(=O)Nc2ccccc2SC)S(C)(=O)=O)cc1OC,0.573
19,Cc1ccc(NC(=O)COc2cccnc2[N+](=O)[O-])cc1S(=O)(=O)N1CCCCC1,4.45 (active)
